The record followed here is PubChem BioAssay (Tox21).

The nature of experiment [1]: qHTS assay to identify small molecule antagonists of the peroxisome proliferator-activated receptor delta (PPARd) signaling pathway - cell viability counter screen (AID 743213). Note: nearly all actives have a fitted effect of over 50% in size. Note: potency is the fitted concentration of half-maximal effect. A digest of the protocol:
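CellTiter-Glo was added to PPARd-bla HEK293H wells following 17 h compound treatment in the presence of 300 nM L165041. Luminescence was recorded after 30 min at room temperature.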
Background: qHTS replaces the single test concentration by a dilution series.

For experiment [2], the target named is Bile acid receptor (Homo sapiens) (UniProt Q96RI1). Put plainly: qHTS assay to identify small molecule agonists of the farnesoid-X-receptor (FXR) signaling pathway (AID 743220; active = well fitted activation curve with a large enough effect in the signal ratio in the repeat runs, not every such curve was filed as active; the % refers to the signal ratio). A digest of the protocol:
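FXR-UAS-bla HEK 293T cells carrying a UAS-driven beta-lactamase reporter were plated for 5 h at 37C/5% CO2, then exposed to DMSO-dissolved Tox21 10K compounds for 16 h at 37C. A LiveBLAzer B/G FRET substrate was loaded for 2 h at room temperature before fluorescence reading.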

Experiment [3] in a line: qHTS assay to identify small molecule antagonists of the farnesoid-X-receptor (FXR) signaling pathway - cell viability counter screen (AID 743221; active = well fitted cell-killing curve with a large enough effect in the repeat runs, not every such curve was filed as active; note: nearly all actives have a fitted effect of over 50% in size; note: potency is the fitted concentration of half-maximal effect). A digest of the protocol:
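In GeneBLAzer FXR-UAS-bla HEK 293T cells stimulated with 50 uM chenodeoxycholic acid (final), compounds acted for 16 h at 37 C. Viability was assessed afterwards by CellTiter-Glo luminescence.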

Experiment [4] can be described thus: qHTS assay to identify small molecule agonists of the vitamin D receptor (VDR) signaling pathway - cell viability counter screen (AID 743224). Note: nearly all actives have a fitted effect of over 50% in size. Note: potency is the fitted concentration of half-maximal effect. A digest of the protocol:
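Cytotoxicity counter screen: VDR-bla cells, 16 h compound exposure at 37C, 5% CO2; CellTiter-Glo luminescence, 30 min RT, same wells as bla read.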

A short description of experiment [5]: qHTS assay to identify small molecule agonists of the NFkB signaling pathway - cell viability counter screen (AID 1159515; calls by dose curve; note: nearly all actives have a fitted effect of over 55% in size; note: potency is the fitted concentration of half-maximal effect). A digest of the protocol: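 ME-180 NFkB-bla cells, 2,000/well; overnight attach; compound 5 hr, 37 C/5% CO2; LiveBLAzer substrate 1.5 hr RT; then CellTiter-Glo in same wells, 30 min RT, luminescence read.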
A short description of experiment [6]: qHTS assay to identify small molecule antagonists of the retinoid-related orphan receptor gamma (ROR-gamma) signaling pathway - cell viability counter screen (AID 1159520). Note: nearly all actives have a fitted effect of over 50% in size. Note: potency is the fitted concentration of half-maximal effect. A digest of the protocol: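 Cytotoxicity was read from cellular ATP (CellTiter-Glo luminescence) after 16 hr at 37 C with 1 uM doxycycline induction. The inducer was added 2 hr after compound transfer to Tet-on ROR gamma CHO cells.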

The target in experiment [7] is Nuclear receptor ROR-gamma (Homo sapiens) (UniProt P51449). Nature of the experiment: qHTS assay to identify small molecule antagonists of the retinoid-related orphan receptor gamma (ROR-gamma) signaling pathway (AID 1159521; note: nearly all actives have a fitted effect of over 50% in size; note: potency is the fitted concentration of half-maximal effect). The method in brief:
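CHO cells expressing RORγ under a TET-on promoter, luciferase under RORE control. Dox 1 uM final, 16 h; compounds added 2 h prior. Luminescence decrease measured.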

For experiment [8], the target named is Peroxisome proliferator-activated receptor delta (Homo sapiens) (UniProt Q03181). Nature of the experiment: qHTS assay to identify small molecule agonists of the peroxisome proliferator-activated receptor delta (PPARd) signaling pathway (AID 743212; calls by dose curve; note: potency is the fitted concentration of half-maximal effect). A digest of the protocol:
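Beta-lactamase reporter readout: a ratiometric FRET signal from the LiveBLAzer substrate after 2 h at room temperature. Compound exposure at 37 °C in PPARδ-bla HEK293H cells driven by an upstream activator sequence.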

The target is the same in experiment [9]. Put plainly: qHTS assay to identify small molecule antagonists of the peroxisome proliferator-activated receptor delta (PPARd) signaling pathway (AID 743215; active = well fitted inhibition curve with a large enough effect in the signal ratio in the repeat runs, not every such curve was filed as active; the % refers to the signal ratio;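 note: cells stimulated with agonist L165041 at 300 nM final during compound exposure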; note: potency is the fitted concentration of half-maximal effect). A digest of the protocol:
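HEK293H GeneBLAzer PPARd UAS-bla reporter cells; cpd + L165041 300 nM final, 17 h 37 C; LiveBLAzer B/G FRET substrate 2 h RT; fluorescence intensity read-out. Antagonist mode.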

Experiment [10] in a line: qHTS assay to identify small molecule antagonists of the vitamin D receptor (VDR) signaling pathway - cell viability counter screen (AID 743225). Note: nearly all actives have a fitted effect of over 50% in size. Note: potency is the fitted concentration of half-maximal effect. The method in brief:
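Luminescent cell viability (CellTiter-Glo) in VDR-bla HEK 293T cells after 16 h compound exposure at 37C in the presence of 3 nM final 1-alpha,25-dihydroxy vitamin D3.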

Experiment [11] can be described thus: qHTS assay to identify small molecule agonists of the AP-1 signaling pathway - cell viability counter screen (AID 1159525; calls by dose curve; note: nearly all actives have a fitted effect of over 55% in size; note: potency is the fitted concentration of half-maximal effect). The method in brief:
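Intracellular ATP by Cell Titer Glo luminescence (30 min, RT) in the same ME-180 AP-1-bla wells after the 5 h compound exposure at 37 °C. Normalised to tetra n-octyl ammonium bromide and DMSO controls.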

Experiment [12] can be described thus: qHTS assay to identify small molecule agonists of the RXR signaling pathway - cell viability counter screen (AID 1159529). Note: nearly all actives have a fitted effect of over 50% in size. Note: potency is the fitted concentration of half-maximal effect. A digest of the protocol:
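Same-well viability check after the LiveBLAzer FRET read: CellTiter-Glo added, luminescence measured after 30 min at room temperature. Reporter HEK 293T cells had been treated with compounds for 16 hr following a 5 hr preincubation.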

The target of experiment [13] is Bile acid receptor (Homo sapiens) (UniProt Q96RI1). Nature of the experiment: qHTS assay to identify small molecule antagonists of the farnesoid-X-receptor (FXR) signaling pathway (AID 743217; active = well fitted inhibition curve with a large enough effect in the signal ratio in the repeat runs, not every such curve was filed as active; the % refers to the signal ratio). A digest of the protocol: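 Read-out: beta-lactamase FRET fluorescence (LiveBLAzer B/G substrate, 2 h, room temperature) in GeneBLAzer FXR-UAS-bla HEK 293T cells. Compounds were co-dosed with 50 uM chenodeoxycholic acid (final) and incubated 16 h at 37 °C.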

The nature of experiment [14]: qHTS assay to identify small molecule agonists of the farnesoid-X-receptor (FXR) signaling pathway - cell viability counter screen (AID 743218). Note: nearly all actives have a fitted effect of over 45% in size. Note: potency is the fitted concentration of half-maximal effect. The method in brief:
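Luminescence from CellTiter-Glo, read after 30 min at RT, reports viability of GeneBLAzer FXR-UAS-bla HEK 293T cells treated 16 h with compounds in the wells used for the beta-lactamase reporter.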

For experiment [15], the target named is Vitamin D3 receptor (Homo sapiens) (UniProt P11473). Nature of the experiment: qHTS assay to identify small molecule agonists of the vitamin D receptor (VDR) signaling pathway (AID 743222; calls by dose curve). A digest of the protocol: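 Beta-lactamase reporter readout (LiveBLAzer B/G FRET, 2 h RT) in VDR-bla cells after 16 h compound treatment at 37C, 5% CO2; cells pre-incubated 4 h before pin transfer of DMSO solutions.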

A short description of experiment [16]: qHTS assay to identify small molecule agonists of the endoplasmic reticulum stress response signaling pathway (AID 1159516; active = well fitted activation curve with a large enough effect in the signal ratio in the repeat runs, not every such curve was filed as active; the % refers to the signal ratio). The method in brief: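 HeLa ESRE-bla reporter line; cpd 5 h, 37 C/5% CO2; LiveBLAzer B/G FRET substrate 2 h RT; ex 405, em 460/530 nm.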
A short description of experiment [17]: qHTS assay to identify small molecule agonists of the endoplasmic reticulum stress response signaling pathway - cell viability counter screen (AID 1159517; calls by dose curve; note: nearly all actives have a fitted effect of over 50% in size; note: potency is the fitted concentration of half-maximal effect). A digest of the protocol:
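ESRE-bla HeLa cells (1,500/well) were plated overnight at 37 C and exposed to compounds for 5 hr. After the 2 hr beta-lactamase substrate read, CellTiter-Glo went into the same wells, and luminescence was read after 30 min at room temperature.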

Experiment [18] is described as follows: qHTS assay to identify small molecule agonists of the AP-1 signaling pathway (AID 1159526; calls by dose curve).
The target of experiment [19] is Retinoic acid receptor RXR-alpha (Homo sapiens) (UniProt P19793). Nature of the experiment: qHTS assay to identify small molecule agonists of the RXR signaling pathway (AID 1159527; calls by dose curve; note: nearly all actives have a fitted effect of over 35% in size). The method in brief: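 Beta-lactamase reporter assay, agonist format. Engineered HEK 293T line, charcoal-stripped FBS at 2%, overnight (16 hr) exposure, fluorescence at 460 and 530 nm after 405 nm excitation.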

Several values for one entry are separate records, joined by “and”; a condition that tells them apart may be missing. Identical values can stand only once. Inconclusive results are not listed. Where a structure was tested more than once in an assay, its records may differ in their call. Activity calls are given as the source filed them. Unless noted, calls come from the whole dose curve; as a rule, active = well fitted curve in the direction sought with a large enough effect in the repeat runs; inconclusive = weak or mixed curves; inactive = no such curve, though single readings can be large; an effect the other way counts as inactive or inconclusive.

Retinoic acid receptor RXR-alpha (Homo sapiens), sequence (P19793 whole entry, looked up): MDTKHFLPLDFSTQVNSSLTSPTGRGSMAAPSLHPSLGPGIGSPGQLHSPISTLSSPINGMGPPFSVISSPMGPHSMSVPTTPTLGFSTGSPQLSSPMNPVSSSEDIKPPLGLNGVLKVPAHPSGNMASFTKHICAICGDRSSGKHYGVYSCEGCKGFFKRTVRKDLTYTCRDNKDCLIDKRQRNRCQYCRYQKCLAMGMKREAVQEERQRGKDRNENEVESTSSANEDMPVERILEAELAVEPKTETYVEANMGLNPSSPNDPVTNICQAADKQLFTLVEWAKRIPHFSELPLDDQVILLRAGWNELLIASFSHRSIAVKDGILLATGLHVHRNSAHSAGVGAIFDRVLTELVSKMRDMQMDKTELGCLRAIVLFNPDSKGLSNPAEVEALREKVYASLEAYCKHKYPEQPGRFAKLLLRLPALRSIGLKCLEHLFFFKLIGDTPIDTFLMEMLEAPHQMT
Vitamin D3 receptor (Homo sapiens), sequence (P11473 whole entry, looked up): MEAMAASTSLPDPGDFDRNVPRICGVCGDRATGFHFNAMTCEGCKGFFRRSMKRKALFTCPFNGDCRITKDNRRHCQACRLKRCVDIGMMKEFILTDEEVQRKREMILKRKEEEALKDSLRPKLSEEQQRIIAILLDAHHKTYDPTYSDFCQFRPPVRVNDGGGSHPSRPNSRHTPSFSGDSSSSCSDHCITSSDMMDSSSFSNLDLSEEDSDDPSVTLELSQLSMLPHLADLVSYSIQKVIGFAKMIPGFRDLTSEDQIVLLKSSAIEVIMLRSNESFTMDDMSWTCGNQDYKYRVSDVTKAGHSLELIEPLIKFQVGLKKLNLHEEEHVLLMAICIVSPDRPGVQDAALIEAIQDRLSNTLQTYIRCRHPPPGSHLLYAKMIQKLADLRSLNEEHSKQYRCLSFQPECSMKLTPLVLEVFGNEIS
Peroxisome proliferator-activated receptor delta (Homo sapiens), sequence (Q03181 whole entry, looked up): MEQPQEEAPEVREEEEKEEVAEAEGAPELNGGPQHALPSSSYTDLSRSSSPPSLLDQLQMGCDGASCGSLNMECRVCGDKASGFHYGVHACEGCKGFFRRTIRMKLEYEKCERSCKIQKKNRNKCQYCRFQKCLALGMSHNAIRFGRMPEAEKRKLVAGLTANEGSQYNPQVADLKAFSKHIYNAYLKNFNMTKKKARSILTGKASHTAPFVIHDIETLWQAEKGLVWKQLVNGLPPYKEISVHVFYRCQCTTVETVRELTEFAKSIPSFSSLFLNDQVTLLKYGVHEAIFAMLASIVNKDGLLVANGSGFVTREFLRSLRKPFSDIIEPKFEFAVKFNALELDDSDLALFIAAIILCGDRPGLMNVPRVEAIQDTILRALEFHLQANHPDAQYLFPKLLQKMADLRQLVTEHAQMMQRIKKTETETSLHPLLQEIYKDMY
Bile acid receptor (Homo sapiens), sequence (Q96RI1 whole entry, looked up): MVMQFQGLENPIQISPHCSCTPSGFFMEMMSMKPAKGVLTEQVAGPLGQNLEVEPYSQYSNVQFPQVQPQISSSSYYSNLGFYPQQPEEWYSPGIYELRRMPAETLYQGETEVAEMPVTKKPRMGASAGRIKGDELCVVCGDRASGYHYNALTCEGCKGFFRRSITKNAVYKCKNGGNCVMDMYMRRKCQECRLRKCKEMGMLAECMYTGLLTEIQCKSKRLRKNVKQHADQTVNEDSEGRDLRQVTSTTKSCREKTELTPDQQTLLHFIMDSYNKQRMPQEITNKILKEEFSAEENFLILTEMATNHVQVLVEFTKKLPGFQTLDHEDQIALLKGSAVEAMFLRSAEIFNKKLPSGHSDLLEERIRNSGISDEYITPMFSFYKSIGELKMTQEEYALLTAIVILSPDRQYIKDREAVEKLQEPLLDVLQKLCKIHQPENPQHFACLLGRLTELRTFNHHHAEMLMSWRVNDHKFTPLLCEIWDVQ

For the compound `CCC(C)Nc1ccc(NC(C)CC)cc1` (centres undefined), the Potency in experiment [1] was 22.3 µM (active); in [3], 35.3 µM (active); in experiment [4], 17.7 µM (active); in [5] it was 44.5 µM (active); in [6] it was 31.2 µM (active); in [7], 27.8 µM (active). In addition, in experiment [2], the Potency result was “inactive”.
Consider `Cc1c(C)c2c(c(C)c1OC(=O)CCC(=O)O)CC[C@@](C)(CCC[C@H](C)CCC[C@H](C)CCCC(C)C)O2`, for which the Potency result in [8], in experiment [1], in experiment [9], in experiment [2], in experiment [3] and in experiment [4] was “inactive” throughout. Further, the Potency entry in experiment [10] and in experiment [5] was “inactive” in each case. The Potency in [6] and in [7] was 27.6 µM (active) each time.
As for `CCCCC(CC)COC(=O)c1ccccc1C(=O)O` (centres undefined), in [8], the Potency is 49.9 µM (active). Besides, the Potency entry in experiment [3], in experiment [5], in experiment [6], in experiment [11] and in [12] was “inactive” throughout.
As for `C[C@H](CCC(=O)O)[C@H]1CC[C@H]2[C@@H]3CC[C@@H]4C[C@H](O)CC[C@]4(C)[C@H]3CC[C@]12C`, the Potency entry in experiment [9], in experiment [13], in experiment [10] and in [7] was “inactive” each time. Further, the Potency result in experiment [3] is “inactive and 43.6 µM (active)”; in [4], 24.5 µM (active); in experiment [5], 49 µM (active); in [6], 60.9 µM (active) and inactive; in [11] it was 48.8 µM (active); in [12], 38.7 µM (active).
As to `CN(C)C(=O)C1(N2CCCCC2)CCN(CC[C@@]2(c3ccc(Cl)c(Cl)c3)CN(C(=O)c3ccccc3)CCO2)CC1`, the Potency in experiment [1] is 16.2 µM (active); in [14] it was 16.2 µM (active); in experiment [3], 32.4 µM (active); in [4], 20.4 µM (active); in experiment [5], 51.3 µM (active); in [6], 50.9 µM (active). The Potency in [7] was 32.1 µM (active). Further, in experiment [15], the Potency result was “inactive”.
As to `O=C(Oc1cccc2cccnc12)c1ccccc1`, the Potency result in [8], in [10], in [6] and in [11] was “inactive” throughout. For the same compound, the Potency is 4.22 µM (active) in experiment [1]; 9.44 µM (active) in experiment [14]; 8.41 µM (active) in experiment [3]; 3.76 µM (active) in experiment [4]; 2.39 µM (active) in [5]; 8.49 µM (active) in experiment [12].
As for `Cc1ccc(O)c2ncccc12`, the Potency was 1.19 µM (active) in experiment [1]; 0.944 µM (active) in experiment [4]; 6.01 µM (active) in experiment [5]; 21.1 µM (active) in experiment [6]; 15 µM (active) in [7]; 16.9 µM (active) in experiment [11]. Moreover, the Potency result in [2] is “inactive”.
Regarding `Oc1ccc(C2(c3ccc(O)cc3)CC3CC2C2CCCC32)cc1` (centres undefined), the Potency in experiment [1] is 23.6 µM (active); in experiment [4], 23.6 µM (active); in experiment [5], 52.8 µM (active); in experiment [6] it was 52.3 µM (active); in experiment [7] it was 46.6 µM (active); in [11] it was 41.9 µM (active). For the same compound, in experiment [12], the Potency is 16.7 µM (active).
As to `CCC(N)(CO)CO`, the Potency result in [8], in [9], in experiment [14], in [3], in experiment [15] and in [4] was “inactive” each time. Besides, the Potency result in experiment [10], in experiment [17], in [6], in [7], in experiment [11] and in experiment [18] was “inactive” in each case. In addition, the Potency entry in experiment [19] and in [12] was “inactive” in each case. Also, in experiment [16], the result was inactive.
On to `CC(=O)OCC(C)OC(C)=O` (centres undefined), for which the Potency result in experiment [8], in [1], in experiment [9], in experiment [13], in experiment [2] and in experiment [3] was “inactive” in each case. The Potency result in [15], in [4], in experiment [10], in experiment [17], in [6] and in [7] was “inactive” each time. In addition, the Potency result in experiment [11], in experiment [18], in experiment [19] and in experiment [12] was “inactive” in each case. Moreover, in [16], the result was inactive.
For `CCCCCCOC(=O)c1ccc(O)cc1`, the Potency entry in experiment [8], in [14], in experiment [2], in [3], in experiment [15] and in experiment [6] was “inactive” each time. Moreover, the Potency result in experiment [7] and in [19] was “inactive” in each case. In [16], the outcome was inactive. In experiment [17], the Potency is 49 µM (active).
In the case of `C/C=C(\C)C(=O)OCc1ccccc1`, the Potency result in experiment [14], in experiment [3], in [15], in experiment [10], in [17] and in experiment [6] was “inactive” each time. The Potency result in experiment [7], in experiment [11], in experiment [18], in experiment [19] and in experiment [12] was “inactive” each time. Besides, in [16], the call was inactive.
With `O=C(Nc1cccc(Cl)c1)OCC#CCCl`, the Potency in [9] is 11 µM (active); in experiment [4], 43.6 µM (active); in [10], 54.9 µM (active). For the same compound, the Potency entry in experiment [5] and in experiment [11] was “inactive” throughout.
